High-throughput results deposited in PubChem BioAssay by National Center for Advancing Translational Sciences (NCATS).
Rows were chosen to be rich in hits. Some 3% of all compounds tested hit in one or more screens of this group.
Tau ThT inhib: inhibitors of human tau fibril formation, thioflavin T binding. P10636. recombinant tau K18 P301L, heparin-induced fibrillization, ThT fluorescence. Potency, µM (titrated, usually from 57.4 µM), for the others: at the top dose activity, negative = inhibition, most hits filed as inhibitors. actives 2.1% (n = 270,000); also: nearly all actives have a fitted effect of over 55% in size
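Tau K18 P301L fragment (15 uM unlabeled plus 0.24 uM Alexa 594-labeled) in 100 mM sodium acetate pH 7 with compound, fibrillization induced by 20 uM heparin for 6 hr at 37 C. Thioflavin T (30 uM) added, fluorescence read after 1 hr (ex 450, em 510 nm).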
Tau fluor counter: counter-screen for tau fibril formation inhibitors. actives 0.93% (n = 280,000). tau K18 P301L (four-repeat tau fragment) Alexa594 fluorescence, heparin fibrillization. Potency, µM (top dose mostly 57.7 µM), for inactives: at the top dose activity change, negative = decrease. AID 1463; also: nearly all actives have a fitted effect of over 55% in size
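Human K18 P301L tau (15 uM unlabeled plus 0.24 uM Alexa 594-labeled, final) in 100 mM sodium acetate pH 7 was mixed with compound and 20 uM heparin and incubated 6 hr at 37 C.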
Tau FP inhib: blocks human tau fibril formation measured by polarization | K18 P301L tau heparin fibrillization, Alexa594 FP, 6 h | Potency, µM (highest dose often 57.7 µM), for the others: top-dose activity, negative = inhibition, usual class: inhibitors | actives 0.39% (n = 280,000) | AID 1468; also: nearly all actives have a fitted effect of over 55% in size
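Human K18 P301L fragment (15 uM unlabeled plus 0.24 uM Alexa 594-labeled) in 100 mM sodium acetate pH 7 with compound, aggregation induced by 20 uM heparin for 6 hr at 37 C. ThT (30 uM) added for 1 hr, then Alexa 594 FP read.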
TRb SRC2 PPI: disrupts binding of human TR beta to SRC2. TRbeta-SRC2 peptide binding, fluorescence polarization; receptor liganded with 1 µM T3. Potency, µM (titrated, usually from 106 µM), inactives show top-dose activity change, negative = inhibition, usual class: inhibitors. actives 0.065% (n = 280,000). AID 1469;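 also: plate controls were bound peptide for no effect and peptide without receptor for full effect; nearly all actives have a fitted effect of over 50% in size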
Target sequence (P10828 whole entry, looked up): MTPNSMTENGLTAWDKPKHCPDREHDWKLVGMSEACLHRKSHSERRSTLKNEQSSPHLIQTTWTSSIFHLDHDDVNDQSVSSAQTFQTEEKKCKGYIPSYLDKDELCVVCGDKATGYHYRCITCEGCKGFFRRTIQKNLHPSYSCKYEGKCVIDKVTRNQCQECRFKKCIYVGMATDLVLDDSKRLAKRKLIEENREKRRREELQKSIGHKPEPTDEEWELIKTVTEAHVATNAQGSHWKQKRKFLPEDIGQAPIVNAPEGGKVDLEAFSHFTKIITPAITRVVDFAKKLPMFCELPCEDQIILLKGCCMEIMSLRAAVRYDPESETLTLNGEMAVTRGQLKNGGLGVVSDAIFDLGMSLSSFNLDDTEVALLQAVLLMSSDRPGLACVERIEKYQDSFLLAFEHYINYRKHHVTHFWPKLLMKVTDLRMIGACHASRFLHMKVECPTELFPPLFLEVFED
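TRb LBD 0.6 uM + Texas Red SRC2 peptide 20 nM, 1 uM T3, Tris buffer w/ 5% DMSO; compound pinned, 5 h RT; FP read ex 555/em 632; normalized to unbound and bound controls.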
TR SRC2 fluor cs: alters Texas Red total fluorescence, flagging assay interference | TRb/SRC2 Texas Red total fluorescence interference | Potency, µM (titrated, usually from 106 µM), for inactives: at the top dose fluorescence change, negative = quenching | actives 0.29% (n = 280,000) | AID 1479; active = well fitted curve in either direction with a large enough effect; inconclusive = small, poorly fitted or top-dose-only effect
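Flags fluorescent or light-absorbing compounds by total fluorescence, S + 2P, at 555 nm excitation and 632 nm emission. Mixture: 20 nM Texas Red SRC2 peptide, 0.6 uM human TRb LBD, 1 uM T3, 5% DMSO; compound exposure 5 h at ambient temperature.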
The depositor's hits bear a star; ? = inconclusive; . = no result given; [ ] = another dose, or the depositor's remark. Unless noted, calls follow the shape of the dose curve; as a rule, active = well fitted curve in the direction sought with a large enough effect; inconclusive = small, poorly fitted or top-dose-only effect, or another doubt; inactive = no such curve, though single readings can be large; an effect the other way counts as inactive or inconclusive. Unless noted, % is scaled to controls: 0 for no effect and ±100 for the full control effect; potency is read from the fitted curve at half-maximal effect.

SMILES	Tau ThT inhib	Tau fluor counter	Tau FP inhib	TRb SRC2 PPI	TR SRC2 fluor cs
COc1ccc(Nc2cc(C)nc(NCc3ccccc3)n2)cc1	?	35.5µM*[quencher]	3.8%	-5.5%	-2.8%
CCCSc1nc(O)c(C(c2ccc(OC)c(O)c2)c2c(O)nc(SCCC)n(C)c2=O)c(=O)n1C	3.98µM*	-15.5%	?	-2.6%	-0.9%
Cc1cccc[n+]1C1C(c2ccccc2)C(C#N)=C(C(=C=[N-])C#N)NC1(O)C1CC1 (stereo unspecified)	17.8µM*	?	?	6.9%	-5.8%
Cc1ccc(C(=O)ONc2ccc(N=O)cc2)cc1	-26.8%	-12.0%	-2.6%	11.6%	-5.7%
CCC(CC)C1C(C#N)=C(N)Oc2cc(C)oc(=O)c21 (stereo unspecified)	-9.4%	-7.2%	-2.3%	-12.2%	1.2%
CC1(C)CCc2c([nH]c3ccccc3c2=O)O1	2.6%	8.4%	-7.1%	2.8%	0.0%
COc1cccc(NC(=O)Nc2ccncc2)c1	-6.0%	-11.4%	0.9%	8.0%	-1.8%
O=C(/C=C\c1ccco1)Nc1ccc(N2CCN(C(=O)c3ccccc3)CC2)cc1	11.2µM*	?	1.9%	5.0%	-4.0%
Cc1nn(-c2ccccc2)c(N)c1N=Nc1ccc(Cl)cc1	7.94µM*	?	-6.2%	-6.1%	-3.0%
CC(C)COc1ccc(C(=O)N2CCCCC2CCN2CCOCC2)cc1 (stereo unspecified)	2.4%	5.0%	1.0%	-5.4%	-1.9%
CN1CCN(S(=O)(=O)c2cc([N+](=O)[O-])ccc2N/N=C/c2ccc(Cl)cc2)CC1	-11.4%	-2.4%	5.7%	1.7%	-3.4%
Oc1ccc(N=C/C=C/c2cccc(Br)c2)cc1-c1nc2ccccc2s1	6.31µM*	?	-15.0%	-3.9%	-0.1%
Cc1ccc2nc(-c3ccccc3O)c(Nc3ccc4c(c3)OCCO4)n2c1	?	7.08µM*[quencher]	10.1%	0.6%	-1.8%
O=C(Nn1c(O)c(C=C2N=c3ccccc3=N2)sc1=S)c1cccc(Cl)c1	?	12.6µM*[quencher]	?	-7.2%	-2.6%
O=C(Nc1cccc(Cl)c1)c1c(NC(=O)C(F)(F)F)sc2c1CCCC2	10µM*	?	?	2.9%	2.9%
COc1ccc(-c2cc(C(=O)Nc3sc4c(c3C(N)=O)CCC(C)C4)no2)cc1 (stereo unspecified)	?	-10.2%	-11.8%	0.3%	8.2%
C=C(C(=O)OC)C(NC(=O)OC)c1ccccc1 (stereo unspecified)	-8.5%	-20.9%	-17.8%	-5.6%	0.1%
N#CC1=C2SCN(C3CCCCC3)CN2C(=O)CC1c1c(F)cccc1Cl (stereo unspecified)	31.6µM*	-18.8%	?	-0.2%	0.5%
O=C1C[C@@H](O)[C@@H](O)[C@H]2[C@@H]3C(=O)N(C4CCCCC4)C(=O)[C@@H]3CC[C@H]12	?	?	1.7%[11.6 µM]	-0.2%[11.2 µM]	2.8%[11.2 µM]
COc1cc(/C=C2\Oc3cc(O)ccc3C2=O)ccc1O	?	-23.9%	14.1%	2.4%	-14.5%
Nc1ccc(-c2nc3c(Cl)cc(N)cc3[nH]2)cc1	20µM*	?	?	4.6%	-9.0%
COc1ccc(C2CC(=O)Nc3c2c(=O)n(C)c2nc4ccccc4n32)cc1 (stereo unspecified)	-3.4%	-1.8%	1.1%	2.6%	4.3%
O=C1CSC(c2ccc(Cl)cc2)N1C1CCCCC1 (stereo unspecified)	-3.1%	-5.7%	2.4%	-0.9%	-0.9%
C/C1=C2N=C(/C=C3N=C(/C(C)=C4\[N-]C(C)(C5N=C1C(C)(CCC(=O)NCC(C)OP(=O)([O-])O[C@H]1C(O)C(n6cnc7cc(C)c(C)cc76)O[C@@H]1CO)C5CC(N)=O)C(C)(CC(N)=O)C4CCC(N)=O)C(C)(CC(N)=O)C\3CCC(N)=O)C(C)(C)C/2CCC(N)=O.[CH2-]C1OC(n2cnc3c(N)ncnc32)C(O)C1O.[Co] (stereo partly specified)	10µM*	?	12.6µM*	-21.2%	-3.3%
Cc1ccc(CN(Cc2ccco2)C(=O)COc2ccc(Cl)cc2Cl)cc1	-16.1%	-21.8%	-3.5%	?	0.0316µM*[quencher]
Cc1ccc(-c2cc3ncc4c(n3n2)-c2cc(F)ccc2OC4)cc1	3.2%	-7.0%	-4.8%	-5.5%	25.1µM*[quencher]
S=C(NCc1cccs1)Nc1cc(Cl)cc(Cl)c1	-1.6%	?	17.8µM*	5.1%	-0.1%
CC1=CC(=O)C2=C(C)C[C@@H]3OC(=O)[C@@H](C)[C@H]3C=C12	-8.1%	-9.3%	-2.8%	6.0%	-0.9%
